Drawing on paper PMC8384837, “Expanding the binding specificity for RNA recognition by a PUF domain”, this text covers binding signal for 14 sequences.

What all share (assay): yeast three-hybrid, YBZ-1, SC-Leu-His + 0.5 mM 3-AT, 4 days
Common to all, as to conditions: tags: N-Gal4 AD-HA kept; label: inside an RPR1-promoter hybrid RNA with tandem MS2 sites; ssRNA

One experiment concerns the target PUM1 PUF domain R5-DQQ (Homo sapiens, UniProt Q14671 828-1176, C1007D;R1008Q). The method in brief:
(§1)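 Sequencing with Illumina followed PCR amplification of the repeat regions from transformants grown four days on SC-Leu (input) or SC-Leu-His + 0.5 mM 3-AT (selection). The transformants were strain YBZ-1 with a LexA–MS2 coat fusion and a HIS3 reporter, carrying Pumilio-1 PUF domain libraries and matching RNA elements. The interaction score is the log change in variant frequency from input to selection, computed in log2 with a pseudocount of 1 for absent variants.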

In the next experiment the target is PUM1 PUF domain R5-NCR (Homo sapiens, UniProt Q14671 828-1176, C1007N;R1008C;Q1011R). Summed up: as §1
The target in a further experiment is PUM1 PUF domain R1-GGE (Homo sapiens, UniProt Q14671 828-1176, S863G;R864G;Q867E). Summed up: as §1
The next experiment has as its target PUM1 PUF domain R5-RYW (Homo sapiens, UniProt Q14671 828-1176, C1007R;R1008Y;Q1011W). The method in brief: as §1
For a further experiment, the target named is PUM1 PUF domain R7-KYW (Homo sapiens, UniProt Q14671 828-1176, S1079K;N1080Y;E1083W). The method in brief: as §1
Another experiment concerns the target PUM1 PUF domain R7-RPQ (Homo sapiens, UniProt Q14671 828-1176, S1079R;N1080P;E1083Q). The method in brief: as §1
A further experiment concerns the target PUM1 PUF domain R4-EPG (Homo sapiens, UniProt Q14671 828-1176, N971E;H972P;Q975G). Summed up:
as §1

In another experiment the target is PUM1 PUF domain R4-GNS (Homo sapiens, UniProt Q14671 828-1176, N971G;H972N;Q975S). The method in brief:
as §1

The target in a further experiment is PUM1 PUF domain R5-MHM (Homo sapiens, UniProt Q14671 828-1176, C1007M;R1008H;Q1011M). Summed up:
as §1

In the next experiment the target is PUM1 PUF domain R3-FRP (Homo sapiens, UniProt Q14671 828-1176, C935F;Q939P). Summed up:
as §1

A further experiment has as its target PUM1 PUF domain R2-RKA (Homo sapiens, UniProt Q14671 828-1176, N899R;Y900K;Q903A). The method in brief:
as §1

The target of another experiment is PUM1 PUF domain R8-KRL (Homo sapiens, UniProt Q14671 828-1176, N1122K;Y1123R;Q1126L). Summed up: as §1
In a further experiment the target is PUM1 PUF domain R8-QWR (Homo sapiens, UniProt Q14671 828-1176, N1122Q;Y1123W;Q1126R). The method in brief: as §1
The next experiment addresses PUM1 PUF domain R8-RWN (Homo sapiens, UniProt Q14671 828-1176, N1122R;Y1123W;Q1126N). Summed up: as §1
For another experiment, the target named is PUM1 PUF domain R4-NRM (Homo sapiens, UniProt Q14671 828-1176, H972R;Q975M). Summed up:
as §1

In another experiment the target is PUM1 PUF domain R4-RHA (Homo sapiens, UniProt Q14671 828-1176, N971R;Q975A). Summed up: as §1
The target of another experiment is PUM1 PUF domain R4-VRG (Homo sapiens, UniProt Q14671 828-1176, N971V;H972R;Q975G). The method in brief: as §1
The target in a further experiment is T1, PUM1 PUF domain R6-RWV (Homo sapiens, UniProt Q14671 828-1176, N1043R;Y1044W;Q1047V).
T1 sequence: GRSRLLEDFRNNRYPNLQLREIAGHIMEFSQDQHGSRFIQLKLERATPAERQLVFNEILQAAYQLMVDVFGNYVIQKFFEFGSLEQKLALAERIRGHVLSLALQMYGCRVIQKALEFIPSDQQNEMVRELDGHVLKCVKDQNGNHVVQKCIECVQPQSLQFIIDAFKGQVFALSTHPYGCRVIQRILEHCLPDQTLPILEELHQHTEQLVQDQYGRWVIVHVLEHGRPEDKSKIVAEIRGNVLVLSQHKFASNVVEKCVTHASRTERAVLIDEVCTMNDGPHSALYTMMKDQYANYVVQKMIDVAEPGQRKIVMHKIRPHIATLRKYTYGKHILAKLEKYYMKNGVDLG
Summed up: as §1

For the next experiment, the target named is PUM1 PUF domain R7-LTC (Homo sapiens, UniProt Q14671 828-1176, S1079L;N1080T;E1083C). The method in brief: as §1
Another experiment concerns the target PUM1 PUF domain R3-RSH (Homo sapiens, UniProt Q14671 828-1176, C935R;R936S;Q939H). The method in brief: as §1

For “GGCUAGAACUAGUGGAUCCCCCGGCGCCCGGCGGCUCGAGCCCGGGUAAGUGUCAAUAGUCUGCAUGCCGCCGGGCGCCAUGCCUGCAGGUCGACUCUAGAAAACAUG”, the binding signal with PUM1 PUF domain R5-DQQ is 5.11 log2 enrichment (interaction score); with PUM1 PUF domain R5-NCR, 1.7 log2 enrichment (interaction score).

For the sequence “GGCUAGAACUAGUGGAUCCCCCGGCGCCCGGCGGCUCGAGCCCGGGUAAGUGUAAAUGGUCUGCAUGCCGCCGGGCGCCAUGCCUGCAGGUCGACUCUAGAAAACAUG”, the binding signal in the experiment with PUM1 PUF domain R1-GGE was 2.22 log2 enrichment (interaction score).

Take “GGCUAGAACUAGUGGAUCCCCCGGCGCCCGGCGGCUCGAGCCCGGGUAAGUGUUAAUAGUCUGCAUGCCGCCGGGCGCCAUGCCUGCAGGUCGACUCUAGAAAACAUG”: the binding signal with PUM1 PUF domain R5-RYW is 3.92 log2 enrichment (interaction score); with PUM1 PUF domain R5-NCR, 4.23 log2 enrichment (interaction score).

“GGCUAGAACUAGUGGAUCCCCCGGCGCCCGGCGGCUCGAGCCCGGGUAAGUCUAAAUAGUCUGCAUGCCGCCGGGCGCCAUGCCUGCAGGUCGACUCUAGAAAACAUG”: the binding signal was 3.27 log2 enrichment (interaction score) with PUM1 PUF domain R7-KYW and 2.7 log2 enrichment (interaction score) with PUM1 PUF domain R7-RPQ.

For “GGCUAGAACUAGUGGAUCCCCCGGCGCCCGGCGGCUCGAGCCCGGGUAAGUGUAUAUAGUCUGCAUGCCGCCGGGCGCCAUGCCUGCAGGUCGACUCUAGAAAACAUG”, the binding signal with PUM1 PUF domain R4-EPG is 2.97 log2 enrichment (interaction score); with PUM1 PUF domain R4-GNS it was 4.46 log2 enrichment (interaction score).

On to “GGCUAGAACUAGUGGAUCCCCCGGCGCCCGGCGGCUCGAGCCCGGGUAAGUGUGAAUAGUCUGCAUGCCGCCGGGCGCCAUGCCUGCAGGUCGACUCUAGAAAACAUG”, for which the binding signal with PUM1 PUF domain R5-MHM is 2.99 log2 enrichment (interaction score).

As to “GGCUAGAACUAGUGGAUCCCCCGGCGCCCGGCGGCUCGAGCCCGGGUAAGUGUAAGUAGUCUGCAUGCCGCCGGGCGCCAUGCCUGCAGGUCGACUCUAGAAAACAUG”, the binding signal with PUM1 PUF domain R3-FRP was 2.47 log2 enrichment (interaction score).

Turning to “GGCUAGAACUAGUGGAUCCCCCGGCGCCCGGCGGCUCGAGCCCGGGUAAGUGUAAAGAGUCUGCAUGCCGCCGGGCGCCAUGCCUGCAGGUCGACUCUAGAAAACAUG”, the binding signal with PUM1 PUF domain R2-RKA was 7.14 log2 enrichment (interaction score).

For “GGCUAGAACUAGUGGAUCCCCCGGCGCCCGGCGGCUCGAGCCCGGGUAAGCGUAAAUAGUCUGCAUGCCGCCGGGCGCCAUGCCUGCAGGUCGACUCUAGAAAACAUG”, the values for the binding signal with PUM1 PUF domain R8-KRL, with PUM1 PUF domain R8-QWR and with PUM1 PUF domain R8-RWN were 3.37 log2 enrichment (interaction score), 5.32 log2 enrichment (interaction score) and 0.65 log2 enrichment (interaction score), respectively.

With “GGCUAGAACUAGUGGAUCCCCCGGCGCCCGGCGGCUCGAGCCCGGGUAAGUGUAAAUAGUCUGCAUGCCGCCGGGCGCCAUGCCUGCAGGUCGACUCUAGAAAACAUG”, the binding signal is 1.26 log2 enrichment (interaction score) with PUM1 PUF domain R8-KRL; 3.21 log2 enrichment (interaction score) with PUM1 PUF domain R4-NRM; 4.74 log2 enrichment (interaction score) with PUM1 PUF domain R8-QWR; 3.02 log2 enrichment (interaction score) with PUM1 PUF domain R4-RHA; 2.33 log2 enrichment (interaction score) with PUM1 PUF domain R5-RYW; 2.81 log2 enrichment (interaction score) with PUM1 PUF domain R5-DQQ. The binding signal with PUM1 PUF domain R8-RWN was 4.57 log2 enrichment (interaction score); in the experiment with PUM1 PUF domain R4-EPG, 1.2 log2 enrichment (interaction score); with PUM1 PUF domain R4-GNS, 2.34 log2 enrichment (interaction score); with PUM1 PUF domain R4-VRG, 4.34 log2 enrichment (interaction score); in the experiment with PUM1 PUF domain R6-RWV, 5.13 log2 enrichment (interaction score).

Take “GGCUAGAACUAGUGGAUCCCCCGGCGCCCGGCGGCUCGAGCCCGGGUAAGUUUAAAUAGUCUGCAUGCCGCCGGGCGCCAUGCCUGCAGGUCGACUCUAGAAAACAUG”: the binding signal with PUM1 PUF domain R7-LTC is 3.36 log2 enrichment (interaction score); with PUM1 PUF domain R7-RPQ, 5.16 log2 enrichment (interaction score).

With “GGCUAGAACUAGUGGAUCCCCCGGCGCCCGGCGGCUCGAGCCCGGGUAAGUGAAAAUAGUCUGCAUGCCGCCGGGCGCCAUGCCUGCAGGUCGACUCUAGAAAACAUG”, the binding signal with PUM1 PUF domain R6-RWV was 2.99 log2 enrichment (interaction score).

As to “GGCUAGAACUAGUGGAUCCCCCGGCGCCCGGCGGCUCGAGCCCGGGUAAGUGUACAUAGUCUGCAUGCCGCCGGGCGCCAUGCCUGCAGGUCGACUCUAGAAAACAUG”, the binding signal with PUM1 PUF domain R4-GNS is 2.01 log2 enrichment (interaction score).

For “GGCUAGAACUAGUGGAUCCCCCGGCGCCCGGCGGCUCGAGCCCGGGUAAGUGUAAUUAGUCUGCAUGCCGCCGGGCGCCAUGCCUGCAGGUCGACUCUAGAAAACAUG”, the binding signal in the experiment with PUM1 PUF domain R3-RSH was 3.41 log2 enrichment (interaction score).
